Test [1] deals with HaCat. Nature of the test: Cytotoxic Profiling of Annotated Libraries Using Quantitative High-Throughput Screening (AID 1296008). For max response: % is set by controls: 0 for no effect and ±100 for the full control effect. Note: potency is the fitted concentration of half-maximal effect. To be noted: Five cell lines viability, CellTiter-Glo ATP luminescence, 48-72 h; max response: active compounds read low. A digest of the protocol:
(§1)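 Cytotoxicity was measured as CellTiter-Glo ATP luminescence, read after 10 min at room temperature. Compound treatment of the cells lasted 48 or 72 hr at 37 degrees Celsius in a qHTS format.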
(In general: ATP-based viability assays read luminescence as a measure of living cells.)

Test [2] relates to KB-3-1. The description is as above. To be noted: Five cell lines viability, CellTiter-Glo ATP luminescence, 48-72 h; max response: active compounds read low. A digest of the protocol:
as §1

Test [3] has as its system NIH3T3. The description is as above. Particulars: Five cell lines viability, CellTiter-Glo ATP luminescence, 48-72 h; max response: active compounds read low. A digest of the protocol:
as §1

For test [4], the system named is HACAT. Nature of the test: qHTS assay to identify novel small-molecules to repurpose for Merkel cell carcinoma treatment (AID 1296009). To be noted: MCC and control cell lines, CellTiter-Glo viability, 72 h; series mostly up to 44.8 µM. A digest of the protocol:
(§2)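 72 hr, 37 degree celsius; NPC 8-pt / MIPE 11-pt dose response; compound pinned in DMSO; CellTiter-Glo, 10 min RT, luminescence; normalized to no-cell and DMSO controls.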

Test [5] has as its system NIH3T3. Described as above. To be noted: MCC and control cell lines, CellTiter-Glo viability, 72 h; at 44.8 µM (top of the series) unless noted. A digest of the protocol:
as §2

The test system of test [6] is HEK293T. The description is as above. To be noted: MCC and control cell lines, CellTiter-Glo viability, 72 h; at 44.8 µM (top of the series) unless noted. The procedure, abridged: as §2

Inconclusive results are not listed. Unmarked numbers belong to inactive results. Active and inactive are the calls of the source. Calls come from the whole dose curve; as a rule, active = well fitted inhibition curve with a large enough effect; inconclusive = small, poorly fitted or top-dose-only effect; inactive = flat fitted curve, though single readings scatter.
Note: nearly all actives have a fitted effect of over 60% in size.

For the compound `CC1=CC(=O)[C@]2(O[C@@H]3O[C@@H](C)[C@H](O)[C@@H](O)[C@H]3OC(=O)/C=C/c3ccccc3)C=CO[C@@H](O[C@@H]3O[C@H](CO)[C@@H](O)[C@H](O)[C@H]3O)[C@H]12`, the outcome in test [1] and in test [3] was inactive. Further, the max response in test [2] is 8.78%. In test [4], the Potency entry is “inactive”. Further, in test [5], the outcome was “inactive [at 17.4 µM]”.

In the case of `CC(=O)OC/C=C(\C)C(CC1C(C)=C(OC(C)=O)C(=O)C2C(C)(C)C(O)CCC12C)OC(C)=O` (stereo not given), the call in test [1] and in test [2] was inactive. The Potency result in test [4] was “inactive”.

`CCOc1cc(CC(=O)NC(CC(C)C)c2ccccc2N2CCCCC2)ccc1C(=O)O` (stereo not given): the max response is 3.59% in test [1] and -3.75% in test [2]. Further, the outcome in test [3] and in test [5] was inactive.

In the case of `CC(=O)O[C@@H]1[C@@H](O)[C@H](O[C@H]2CC[C@]34C[C@]35CC[C@]3(C)[C@@H]([C@@]6(C)CC[C@@H](C(C)(C)O)O6)[C@@H](O)C[C@@]3(C)[C@@H]5C[C@H](O[C@@H]3O[C@H](CO)[C@@H](O)[C@H](O)[C@H]3O)[C@H]4C2(C)C)OC[C@H]1O`, the call in test [1] and in test [2] was inactive. In test [4], the Potency result was “inactive”.

On to `CCOCc1cc(OC)c(-c2ccc(C[C@H](NC(=O)c3c(F)cccc3F)C(=O)O)cc2)c(OC)c1`, for which the result in test [1] and in test [2] was inactive. In test [4], the Potency result was “inactive”.

Turning to `COc1ccc2[nH]c3c(-c4cccc5ccccc45)nccc3c2c1`, the compound was classed as inactive in test [1]. Besides, the Potency in test [2] is 820 nM (active). Also, the Potency entry in test [4] was “inactive”.

As for `C/C(=C\CCC(C)CCO)C(=O)OC1(C)CCC2C(C(=O)O)=COC(OC3OC(CO)C(O)C(O)C3O)C21` (stereo not given), the max response in test [1] was -20.6%. In test [2], the compound was classed as inactive. Besides, the outcome in test [3] was “inactive; activator”; in test [6] it was “inactive [at 17.4 µM]”; in test [5] it was “inactive; activator [at 17.4 µM]”.

Take `CCC(C)/C=C(C)/C=C/c1cc2c(cn1)C(=O)C(C)(OC(C)=O)C(O)=C2Cl` (stereo not given): the compound was classed as inactive in test [1], in test [2], in test [3] and in test [5]. Moreover, the Potency result in test [4] is “inactive”.

In the case of `CC(=O)OC1C(O)CC2(C)C(CCC(C)C23Cc2c(O)cc(CO)c(C=O)c2O3)C1(C)C` (stereo not given), the values for the max response in test [1] and in test [2] were -3.73% and 6.45%, respectively. For the same compound, the outcome in test [3] was inactive. Also, the outcome in test [5] is “inactive [at 17.4 µM]”.

`CS(=O)(=O)NCC1CCC(Nc2nc3c(s2)CCSc2ccccc2-3)CC1` (stereo not given): the compound was called inactive in test [1]. Also, the max response in test [2] was -22.2%. Moreover, the Potency entry in test [4] is “inactive”.

Regarding `CC1(C)CCC[C@@]2(C)C1[C@H](OC(=O)/C=C/C=C/C(=O)O)C=C1COC(=O)[C@@]12O` (stereo not given in full), the compound was called inactive in test [1], in test [3] and in test [5]. Besides, the max response in test [2] is 0.106%. Also, the Potency result in test [4] is “inactive”.

Turning to `CC(C)c1ccc(CO)cc1O[C@@H]1O[C@H](CO)[C@@H](O)[C@H](O)[C@H]1O`, the max response in test [1] is 1.11%. The outcome in test [2], in test [3], in test [6] and in test [5] was inactive.

`O=C(OC1C=C(CO)C2C(OC3OC(CO)C(O)C(O)C3O)OC=CC12)c1ccc(O)cc1` (stereo not given): the max response in test [1] is -13.5%. Further, the result in test [2] and in test [3] was inactive. The outcome in test [5] was “inactive [at 17.4 µM]”.

On to `COC(=O)CC(O)CC(O)/C=C/c1c(C)ccc2c1C(O)CC(C)C2` (stereo not given), for which the max response in test [1] is -0.771%. Further, the call in test [2], in test [3], in test [6] and in test [5] was inactive.

`Nc1nc2c(ncn2[C@@H]2O[C@@H]3COP(=O)(O)O[C@H]3[C@H]2O)c(=O)[nH]1`: the outcome in test [1] and in test [2] was inactive. Also, the Potency entry in test [4] was “inactive”.

As for `CC(C)N(CCCCOCC(=O)NS(C)(=O)=O)c1cnc(-c2ccccc2)c(-c2ccccc2)n1`, the compound was classed as inactive in test [1] and in test [6]. The max response in test [3] was -0.443%. For the same compound, the Potency entry in test [4] is “inactive”.

`CC[C@]12C=CCN3CC[C@@]4(c5cc([C@@]6(C(=O)OC)C[C@H]7C[C@@H](C(C)(F)F)CN(Cc8c6[nH]c6ccccc86)C7)c(OC)cc5N(C)[C@H]4[C@@](O)(C(=O)OC)[C@@H]1OC(C)=O)[C@@H]32`: the outcome in test [1] was inactive. For the same compound, the Potency in test [2] was 137 nM (active). Further, the Potency result in test [4] was “inactive”.

On to `COc1ccc(CC2C(=O)NC(C)C(=O)N(C)C3Cc4ccc(cc4)Oc4cc(ccc4OC4OC(CO)C(O)C(O)C4O)CC(C(=O)NC(C)C(=O)NC(C)C(=O)N2C)N(C)C3=O)cc1` (stereo not given), for which, in test [2], the Potency is 138 nM (active).

For the compound `C[C@@H]1O[C@@H](O[C@H]2[C@H](O[C@H]3CC[C@@]4(C)C(CC[C@]5(C)C4C=C[C@]46OC[C@@]7(CCC(C)(C)C[C@H]74)[C@@H](O)C[C@]65C)[C@]3(C)CO)O[C@H](CO)[C@@H](O)[C@@H]2O[C@@H]2O[C@H](CO)[C@@H](O[C@@H]3O[C@@H](C)[C@H](O)[C@@H](O)[C@H]3O)[C@H](O)[C@H]2O)[C@H](O)[C@H](O)[C@H]1O` (stereo not given in full), the max response in test [2] is -30.1%.

For the compound `COc1cc2nc(N3CCC(N4CCCCC4)CC3)nc(NC3CCCCCC3)c2cc1OC`, the Potency in test [2] is 5800 nM (active).

Turning to `CC(C)(C#N)c1ccc(N2C(=O)OCc3cnc4ccc(-c5cnc6ccccc6c5)cc4c32)cc1`, the Potency in test [2] is 6510 nM (active).

Turning to `COc1ccc(-n2[nH]c(=O)c3[nH]c4cc(Cl)ccc4c(=O)c3c2=O)c(C)c1`, the outcome in test [1] and in test [6] was inactive. Besides, in test [3], the max response was 4.85%. Besides, the Potency entry in test [4] is “inactive”.

On to `Cn1cc(-c2ccc3nnc(Sc4ccc5nn(C)cc5c4)n3n2)cn1`, for which the max response in test [1] was -20.1%. The result in test [2] and in test [6] was inactive.

Consider `CCNCc1nc2c(N)nc3ccccc3c2n1CC(C)(C)O`, for which the call in test [1], in test [3] and in test [5] was inactive. The Potency entry in test [4] is “inactive”.

As for `COc1ccc(Oc2cc(C)c(-c3csc(NC(=O)c4ccncc4)n3)c(C)c2)cc1`, the Potency in test [2] was 146 nM (active).

As for `O=C(NCc1cccc(O)c1)Nc1nc(-c2ccncc2)cs1`, the max response in test [2] was -3.25%.

Regarding `Cc1ccc(C(=O)N(CCCN)C(c2nc3cc(Cl)ccc3c(=O)n2Cc2ccccc2)C(C)C)cc1` (stereo not given), the Potency in test [2] was 8.2 nM (active).

These data come from PubChem BioAssay (NCATS).
